Assay outcomes: PubChem, National Center for Advancing Translational Sciences (NCATS)
GPT2 inhibitor: GPT2 alanine aminotransferase inhibition; Q8TD30; Recombinant GPT2, coupled pyruvate oxidase/HRP Amplex Red fluorescence; Potency, µM (highest dose often 57.7 µM), without a hit: top-dose activity change, negative = inhibition, usual class: inhibitors; 100,000 compounds, 0.25% hits; further: nearly all actives have a fitted effect of over 60% in size
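Recombinant GPT2 (10ng/uL) with 250uM a-KG and 2mM L-alanine, 30 min at room temperature, in HEPES pH 7.5 buffer. Pyruvate detected by pyruvate oxidase/HRP/Amplex Red fluorescence after 30 min in the dark; AOA (50uM) as positive control.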
HEK293 tox: kills HEK 293 cells. 94,000 compounds, 6.6% hits. HEK 293 viability, ATP luminescence (CellTiter-Glo), 48-72 h. AID 1345083. Potency, µM (highest dose often 115 µM), for inactives: top-dose activity change, negative = cytotoxicity, hits mostly inhibitors; further: nearly all actives have a fitted effect of over 60% in size
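HEK 293 cells seeded at 250 cells/well were exposed to compound for 48 or 72 hr at 37 degree Celsius. Viability taken as ATP content by CellTiter-Glo luminescence.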
NIH3T3 tox: kills NIH 3T3 cells; NIH 3T3 viability, CellTiter-Glo ATP luminescence, 48-72 h; Potency, µM (doses to about 96.7 µM), without a hit: top-dose activity change, negative = cytotoxicity, usual class: inhibitors; 94,000 compounds, 4.3% hits; AID 1345082; further: nearly all actives have a fitted effect of over 55% in size
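First NIH 3T3 cells are plated at 400 cells/well; next compound is pinned in; then plates incubate 48 or 72 hr at 37 °C; finally CellTiter-Glo is added and luminescence read after 10 min.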
FLuc inh: Photinus pyralis luciferase inhibition | AID 1347043 | 76,000 compounds, 2.5% hits | purified P. pyralis luciferase, luminescence, biochemical | Potency, µM (highest dose often 115 µM), usual class: inhibitors; further: nearly all actives have a fitted effect of over 65% in size
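Inhibitors were tested against purified firefly luciferase in a biochemical, low-substrate format (both substrates at 10uM) and luminescence measured with a CCD imager.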
NPR1 antag: blocks ANP-stimulated signaling of human Npr1 receptor | AID 1347048 | HEK293 hNpr1 GloSensor cGMP, ANP-stimulated luminescence | 76,000 compounds, 1.6% hits | P16066 | Potency, µM (series often up to 46.3 µM), without a hit: at the highest dose activity change, negative = inhibition, actives largely listed as inhibitors; calls by dose curve; further: nearly all actives have a fitted effect of over 60% in size
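Compound pre-incubated 30 min at room temperature on GloSensor-loaded HEK293 cells stably carrying hNpr1 and the pGS-40F cGMP biosensor. Stimulation uses hNppA at 0.1 nM final; luminescence is taken at baseline and 20 min post-agonist.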
The depositor's hits bear a star; i = inactive; ? = inconclusive; / = not tested or not shown; ! = a repeat was not active; [ ] = dose if it differs, or a comment. An excerpt weighted towards active compounds, which were near 10% of everything screened. Unless noted, the call rests on the fitted dose curve; in most records, active means well fitted curve in the direction sought with a large enough effect; inconclusive means small, poorly fitted or top-dose-only effect, or another doubt; inactive means no such curve, though single readings can be large; an effect the other way counts as inactive or inconclusive. On the % scale 0 is the no-effect control and ±100 the full control effect; potency means the concentration at half of the fitted maximal effect.

SMILES	GPT2 inhibitor	HEK293 tox	NIH3T3 tox	FLuc inh	NPR1 antag
COc1ccc(NC(=O)N2Cc3[nH]cnc3C[C@H]2c2nc(-c3ccc(OC)cc3)no2)cc1	-10%	-9%	?	?	-29%
O=C1NC2(CN(Cc3ccccc3)C2)Oc2ccccc21	2%[88.5 µM]	?	-28%[138 µM]	i	7%[70.6 µM]
CCOC(=O)C1CCN(C(=O)C2CCc3nnc(C4CCN([S+](C)(=O)[O-])CC4)n32)CC1 (stereo not drawn)	i	i	-6%	/	/
CC(=O)NC1(C)CCN(Cc2cccc(-c3cccc(Cl)c3)c2)C1 (stereo not drawn)	-13%[88.5 µM]	79µM*	?	?	2%[70.6 µM]
Cc1cccc(-c2cccc(CN3CCCC(C(=O)NCCCc4ccccc4)C3)c2)c1 (stereo not drawn)	-2%	45µM*	40µM*	/	/
N#Cc1cccc(CN2CCC(c3nc4ccc(F)cc4c(=O)[nH]3)CC2)c1	?	22µM*!	?	i	1%
Cn1cnc(CN2CCNc3cc(Nc4ccccc4)ncc3C2)c1	2%[88.5 µM]	?	?	i	10%[70.6 µM]
COc1ccc(C(=O)NC2CCN(c3nccc(Nc4ccccc4F)n3)CC2)cc1	-7%	?	-36%	/	/
Cc1cccc(O[C@H]2COCCN(c3nc4ccccc4s3)C2)n1	-4%[88.5 µM]	100µM*	?	50µM*	-16%[70.6 µM]
COCCOc1ncccc1-c1noc([C@@H]2CCCN2Cc2ccc(C(=O)O)cc2)n1	-8%[88.5 µM]	4%[172 µM]	-10%[138 µM]	i	-13%[70.6 µM]
CC1(C)[C@H](Cc2cc(-c3ccc(F)cc3)on2)C[C@@H]1NC1CCC1	2%[88.5 µM]	40µM*	35µM*	i	4%[70.6 µM]
COC(=O)[C@@H]1Cc2c([nH]c3ccccc23)[C@@H]2C[C@@H](NCCNC(C)=O)C[C@@H](c3ccc(F)c(F)c3)N12	1%	32µM*	32µM*	i	5%
O=S1(=O)NC2(CCCN(Cc3ccc(Cl)cc3)C2)COc2ccccc21 (stereo not drawn)	3%	?	45µM*	/	/
O=C(Cc1ccc(F)cc1)N1CCN(c2nccc(Nc3ccccc3Cl)n2)CC1	i	40µM*	28µM*	/	/
COc1ccc(-c2nnc(C[C@@H]3C[C@@H](C(C)C)[C@H](CN4CCN(C)CC4)C=C3C)o2)cc1	?	32µM*	40µM*	i	-2%
COCCOC1CN(C2CCN(C(=O)c3cnccn3)CC2)C12CCCCC2 (stereo not drawn)	?	2%	2%	i	3%
CCc1n[nH]c(CC2CCN(C(=O)c3ccnn3CC)CC2)n1	5%	?	1%	i	12%
Cn1c([C@H]2CCN(Cc3ccccc3)C2)nc2ccccc21	1%[88.5 µM]	?	?	i	-15%[70.6 µM]
c1ccc(Nc2cc3c(cn2)CN(Cc2ncc[nH]2)CCN3)cc1	i	?	?	18µM*	2%[70.6 µM]
O=C(CCC[C@@H]1[C@H]2CCCN3CCC[C@@H](CN1C(=O)c1ccccc1F)[C@@H]23)N1CCOCC1	4%	5%	i	i	3%
CNC(=O)[C@@H]1CN(C(=O)c2nccc3ccccc23)C[C@H]1CO	i	-1%	-6%	i	5%
C=CCS(=O)(=O)N1CCCC(CCc2cccc(OC)c2)C1 (stereo not drawn)	?	?	-29%	i	-1%
COCc1noc(C2CCCCCN2C(=O)NCc2ccc(F)cc2)n1 (stereo not drawn)	3%	-2%	-2%	i	1%
O=C(C[C@@H]1CCNC[C@@H]1Cc1cc(CC2CCCCC2)on1)NCc1cccnc1	4%[88.5 µM]	2%[172 µM]	?	i	0%[70.6 µM]
N#Cc1cccc(OCc2nnc(C(=O)N3CCC[C@@H]3c3nc4ccccc4[nH]3)n2-c2ccccc2)c1	-7%	-13%	?	i	-17%
SMILES	GPT2 inhibitor	HEK293 tox	NIH3T3 tox	FLuc inh	NPR1 antag
COc1cccc(NC(=O)C2CCCN(Cc3ccncc3)CCC(=O)NCC2)c1 (stereo not drawn)	3%	-3%	-1%	i	-3%
CCC(=O)N1CCN(c2nc3c(s2)CC(C(=O)Nc2ccc(F)cc2F)CC3)CC1 (stereo not drawn)	i	10µM*	?	i	?
Cc1ccc(NC(=O)C2CCCN(c3ccnc4ccnn34)C2)cc1 (stereo not drawn)	-18%	35µM*	?	/	/
Cn1ncc2c(C(=O)NCCCNC(=O)OC(C)(C)C)cc(-c3ccccc3F)nc21	/	45µM*	?	/	/
COc1ccc(Cn2c(=O)c(C(=O)N3CCN(Cc4ccccc4)CC3)nc3cccnc32)cc1	i	?	?	/	/
Cc1cc(C)n(-c2ccc(F)cc2CN2CCCC(CO)(Cc3ccccc3)C2)n1 (stereo not drawn)	-14%	?	?	i	-9%
O=c1n(-c2ccc(Cl)cc2)nc2n1CCN(CC1CC1)C2	-9%[88.5 µM]	-14%[172 µM]	-6%[138 µM]	/	/
O=C(CN1C(=O)NC2(CCCCC2)C1=O)Nc1ccc(C(F)(F)F)cc1	i	28µM*	?	i	0%
Cc1ccc(C(=O)N(C)Cc2ccc(-c3ccccc3)cc2)cc1	i	89µM*	?	i	-12%[70.6 µM]
O=C(Cn1ccn2nc3c(c2c1=O)CCCC3)Nc1ccccc1	-6%	?	i	i	5%
C=CCNC(=O)N[C@H]1CO[C@H]2[C@@H]1OC[C@@H]2Nc1nccc(-c2ccc(OC)cc2)n1	-1%[88.5 µM]	89µM*	?	i	-2%[70.6 µM]
COc1ccc([C@H]2C[C@@H](O)[C@@H](O)[C@@H]2NC(=O)c2c(-c3ccccc3)noc2C)cc1	-15%[88.5 µM]	-15%[172 µM]	?	i	-1%[70.6 µM]
Cc1ccccc1-c1[nH]nc2ncc(-c3ccccc3O)nc12	2%[88.5 µM]	63µM*	?	i	-15%[70.6 µM]
COCCN1C(=O)CS(=O)C12CCN(S(=O)(=O)c1c(C)noc1C)CC2 (stereo not drawn)	i	-15%	i	i	0%
Cc1ccc(C)c(C(=O)N2CCN(c3cc(-c4ccc(Cl)cc4)[nH]n3)CC2)c1	0%	25µM*	?	i	14µM*
CCCn1nccc1C(=O)N1CCCC(c2[nH]ncc2Cc2ccccc2)C1 (stereo not drawn)	?	50µM*	?	i	-25%
O=C(c1cccc(Cl)c1)N1CCCC(C(=O)N2CCCC(c3nc4ccncc4[nH]3)C2)C1 (stereo not drawn)	4%	-2%	-15%	/	/
O=C(C1CCCCC1)N1CCC(C2CCN(Cc3cccc(F)c3F)CC2)C1 (stereo not drawn)	-3%	79µM*	?	i	8%
CC(C)NC(=O)c1ccccc1OCC1CCCN(Cc2ccc(F)cc2)C1 (stereo not drawn)	-6%	40µM*	?	i	4%
CC(C)CNC(=O)c1cccc2c1CCN2C(=O)c1ccc(F)cc1	1%	?	-20%	i	-3%
